Entries with a potency or affinity are not part of this list. Results filed as inconclusive are left out. Calls of active or inactive are those of the source.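 The calls were made as follows: active = fitted half-maximal inhibiting dose no more than ten times the top valid dose tested; inconclusive = flat activity from -30 to -70%, or unreliable curve fit; inactive = the rest.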

For this assay, the target named is CAAX prenyl protease 2 (Homo sapiens) (UniProt Q9Y256). Briefly: inhibition of Ras-converting CAAX endoprotease – biochemical, plate reader, dry powder samples, dose response (AID 588848). The settings on record: yeast membranes expressing human Rce1, fluorogenic peptide cleavage; series mostly up to 30 µM.
Sequence of CAAX prenyl protease 2 (Homo sapiens) (Q9Y256 whole entry, looked up): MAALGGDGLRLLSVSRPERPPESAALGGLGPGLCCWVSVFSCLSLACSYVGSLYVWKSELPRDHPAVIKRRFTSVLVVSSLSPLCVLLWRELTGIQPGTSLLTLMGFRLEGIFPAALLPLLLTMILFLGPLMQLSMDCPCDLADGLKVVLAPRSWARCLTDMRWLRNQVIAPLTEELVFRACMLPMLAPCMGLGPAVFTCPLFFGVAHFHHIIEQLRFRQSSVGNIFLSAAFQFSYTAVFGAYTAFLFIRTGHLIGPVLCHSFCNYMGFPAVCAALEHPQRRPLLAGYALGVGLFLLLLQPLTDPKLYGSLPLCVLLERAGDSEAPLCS
In the case of `CCCOc1ccc(-c2c(C(=O)N/N=C/c3cccs3)nnn2-c2nonc2N)cc1`, the compound was classed as inactive.

For the compound `CCOc1cccc(-c2c(C(=O)N/N=C/c3cccs3)nnn2-c2nonc2N)c1`, the compound was called inactive.

Consider `COc1ccc(-n2c(SCc3ccc([N+](=O)[O-])cc3)nnc2-c2ccc(C)cc2)cc1`, for which the compound was classed as inactive.

Take `Cc1ccc(NC(=O)CCc2ccc(S(=O)(=O)NC3CCCCC3)cc2)cc1`: the compound was called inactive.

On to `CC(C)c1c(C(=O)N/N=C/c2cccc3ccccc23)nnn1-c1nonc1N`, for which the compound was called inactive.

Consider `Cc1cc(N2CCN(C(c3ccccc3)c3ccccc3)CC2)n2ncnc2n1`, for which the compound was called inactive.

`Nc1nonc1-n1nnc(C(=O)N/N=C/c2cccc(Cl)c2)c1CSc1ccc(Cl)cc1`: the call was inactive.

On to `Cc1cccc(-c2nnc(SCc3ccc(C#N)cc3)n2Cc2ccco2)c1`, for which the compound was called inactive.

For the compound `Cc1ccc(SCc2c(C(=O)N/N=C/c3ccccc3)nnn2-c2nonc2N)cc1`, the result was inactive.

As for `CN(C(=O)COC(=O)c1cn(-c2ccccc2)nc1-c1ccccc1)C1CCS(=O)(=O)C1` (stereo not given), the outcome was inactive.

For the origin of these results see PubChem BioAssay AID588848 (Broad Institute, 2011).
